Measurements taken from PubChem BioAssay (NCI).
Compounds without any hit were thinned out: in the full panel of roughly 79,000, 15% have a hit. Active and inactive are the calls of the source. No stated cut-off is given here; in the data, active means growth inhibition above about 70%; inactive means the rest.

What was measured:
[1] = NCI Yeast Anticancer Drug Screen. Data for the rad52 strain (AID 147);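 further: 0% = growth of vehicle-treated control cultures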; conditions: S. cerevisiae rad52 mutant growth inhibition, hits give high values
Method in brief: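 Vehicle-treated cultures served as the reference for growth inhibition of compound-exposed yeast bearing a DNA repair mutation.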

[2] = NCI Yeast Anticancer Drug Screen. Data for the wt1 strain (AID 149);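 further: 0% = growth of vehicle-treated wt1 cultures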; conditions: S. cerevisiae wt1 strain (SPY 50644) growth inhibition, hits give high values
Method in brief: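 Readout: yeast growth inhibition, normalised to vehicle controls, in the wt1 strain exposed to test compounds.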

[3] = NCI Yeast Anticancer Drug Screen. Data for the rad50EPP+ strain (AID 151);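 further: 0% = growth of vehicle-treated control cultures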; conditions: S. cerevisiae rad50 mutant strain, hits give high values
Method in brief: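 In this screen, rad50EPP+ yeast were exposed to compounds. Growth inhibition was scored against vehicle-treated controls.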

[4] = NCI Yeast Anticancer Drug Screen. Data for the rad50 strain (AID 155);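 further: 0% = growth of vehicle-only cultures of the same strain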; conditions: S. cerevisiae rad50 strain growth inhibition, hits give high values
Method in brief: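 Compounds were tested on a yeast strain with an engineered DNA damage repair alteration; the reported value is growth inhibition normalised to vehicle treatment.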

[5] = NCI Yeast Anticancer Drug Screen. Data for the mec2-1 strain (AID 157); conditions: S. cerevisiae mec2-1 strain, hits give high values
Method in brief: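 Vehicle-treated cultures served as reference for growth inhibition of compound-exposed mec2-1 yeast.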

[6] = NCI Yeast Anticancer Drug Screen. Data for the rad14 strain (AID 159);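 further: 0% = growth of vehicle-treated control cultures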; conditions: S. cerevisiae rad14 strain growth inhibition, hits give high values
Method in brief: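 Compound-treated yeast with a defined DNA-repair lesion; growth inhibition normalised to vehicle-treated cultures.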

[7] = NCI Yeast Anticancer Drug Screen. Data for the sgs1 mgt1 strain (AID 161);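 further: 0% = growth of cultures given vehicle only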; conditions: S. cerevisiae sgs1 mgt1 strain, hits give high values
Method in brief: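 Genetically altered yeast, compound exposure, growth inhibition relative to vehicle.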

[8] = NCI Yeast Anticancer Drug Screen. Data for the CLN2oe strain (AID 163);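 further: 0% = growth of vehicle-only control cultures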; conditions: S. cerevisiae CLN2oe strain, hits give high values
Method in brief: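 Inhibition relative to vehicle-treated yeast is reported. Cells: strain with genetic alteration in cell-cycle control, grown with compound.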

[9] = NCI Yeast Anticancer Drug Screen. Data for the cln2 rad14 strain (AID 165);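 further: 0% = growth equal to vehicle treated cultures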; conditions: S. cerevisiae cln2 rad14 strain, hits give high values
Method in brief: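 Each compound was tested on cln2 rad14 yeast. Inhibition of growth was calculated against vehicle-exposed controls.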

[10] = NCI Yeast Anticancer Drug Screen. Data for the bub3 strain (AID 167); conditions: S. cerevisiae bub3 mutant strain, hits give high values
Method in brief: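 Growth of a checkpoint-deficient yeast mutant is measured after compound exposure. Values represent inhibition relative to vehicle.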

[11] = NCI Yeast Anticancer Drug Screen. Data for the wt2 strain (AID 169);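 further: 0% = growth of vehicle-treated yeast cultures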; conditions: S. cerevisiae wt2 strain growth inhibition, hits give high values
Method in brief: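 Inhibition of yeast growth was determined after compound treatment, normalised to controls receiving only vehicle.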

[12] = NCI Yeast Anticancer Drug Screen. Data for the mlh1 strain (AID 171);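 further: 0% = growth of vehicle-treated control cultures of the same strain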; conditions: S. cerevisiae mlh1 strain growth inhibition, hits give high values
Method in brief: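 Vehicle-normalised growth inhibition of a repair- or checkpoint-altered yeast strain following compound treatment.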

[13] = NCI Yeast Anticancer Drug Screen. Data for the sgs1 strain (AID 173);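 further: 0% = growth of vehicle-only control cultures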; conditions: S. cerevisiae sgs1 mutant, hits give high values
Method in brief: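 Screen format: yeast with repair or checkpoint alterations, compound exposure, growth read relative to vehicle.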

[14] = NCI Yeast Anticancer Drug Screen. Data for the mlh1 rad18 strain (AID 175); conditions: S. cerevisiae mlh1 rad18 strain growth inhibition, hits give high values
Method in brief: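 Vehicle-treated cultures served as the reference for growth inhibition in a yeast strain carrying DNA damage repair alterations exposed to each compound.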

[15] = NCI Yeast Anticancer Drug Screen. Data for the rad18 strain (AID 177); conditions: S. cerevisiae rad18 mutant growth inhibition, hits give high values
Method in brief: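 Test articles were incubated with altered yeast defective in DNA damage repair. Results are given as inhibition of growth versus vehicle.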

[16] = at 5.0 µM (retest, dose inferred, filed as 0.5)
[17] = at 50.0 µM (retest, dose inferred, filed as 5.0)

Measured: growth inhibition

COc1ccc(CCN2C(=O)C=CC2=O)cc1OC
inactive: [1]; at 1.2 µM 13% | [1]; at 3.7 µM 37% | [2]; at 1.2 µM -1% | [2]; at 3.7 µM 7% | [2]; at 11.0 µM 62% | [3]; at 1.2 µM 7% | [3]; at 3.7 µM 50% | [4]; at 1.2 µM 4% | [4]; at 3.7 µM 18% | [4]; [16] 27% | [4]; at 11.0 µM 67% | [4]; [17] 51% | [5]; at 1.2 µM 5% | [5]; at 3.7 µM 38% | [5]; [16] 43% | [5]; [17] 42% | [6]; at 1.2 µM -10% | [6]; at 3.7 µM 3% | [6]; at 11.0 µM 63% | [8]; at 1.2 µM 17% | [8]; at 3.7 µM 33% | [10]; at 1.2 µM 15% | [10]; at 3.7 µM 43% | [11]; at 1.2 µM -21% | [11]; at 3.7 µM 5% | [11]; at 11.0 µM 48% | [12]; at 1.2 µM -19% | [12]; at 3.7 µM 4% | [12]; at 11.0 µM 53% | [13]; at 1.2 µM 1% | [13]; at 3.7 µM 5% | [13]; at 11.0 µM 38% | [14]; [16] 23% | [14]; [17] 44% | [15]; at 1.2 µM -2% | [15]; at 3.7 µM 15% | [15]; at 11.0 µM 64%
active: [1]; at 11.0 µM 79% | [1]; at 33.0 µM 99% | [1]; at 100.0 µM 99% | [2]; at 33.0 µM 99% | [2]; at 100.0 µM 99% | [3]; at 11.0 µM 82% | [3]; at 33.0 µM 96% | [3]; at 100.0 µM 98% | [4]; at 33.0 µM 98% | [4]; at 50.0 µM 83.2% | [4]; at 100.0 µM 98% | [5]; at 11.0 µM 79% | [5]; at 33.0 µM 100% | [5]; at 50.0 µM 92.3% | [5]; at 100.0 µM 100% | [6]; at 33.0 µM 99% | [6]; at 100.0 µM 99% | [7]; [16] 74% | [7]; [17] 98% | [8]; at 11.0 µM 81% | [8]; at 33.0 µM 99% | [8]; at 100.0 µM 99% | [9]; [16] 78% | [9]; [17] 99% | [10]; [16] 97% | [10]; at 11.0 µM 88% | [10]; at 33.0 µM 99% | [10]; [17] 97% | [10]; at 100.0 µM 99% | [11]; at 33.0 µM 99% | [11]; at 100.0 µM 99% | [12]; at 33.0 µM 99% | [12]; at 100.0 µM 98% | [13]; at 33.0 µM 98% | [13]; at 100.0 µM 98% | [14]; at 50.0 µM 84.4% | [15]; at 33.0 µM 98% | [15]; at 100.0 µM 98%
